Among the test systems are SR leukemia; RPMI-8226 leukemia; OVCAR-8 ovarian; OVCAR-5 ovarian; OVCAR-4 ovarian; SK-OV-3 ovarian; IGROV1 ovarian; OVCAR-3 ovarian; HS 578T breast; NCI/ADR-RES ovarian; T-47D breast; BT-549 breast; MDA-MB-435 melanoma; SW-620 colon; MCF7 breast; HCT-116 colon; HCC-2998 colon; KM12 colon.
Assay in all cases: NCI-60 one-dose screen, 48 h (100 = growth as untreated, 0 = no growth, -100 = all killed)
What all share (settings): 10 µM unless noted

The values that follow come from PubChem BioAssay (NCI).

This is part of a sample that, as a whole, favours compounds with a hit. Of some 83,000 tested, about 20% had one in any assay.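 48-hour exposure, single concentration, 96-well plates; percent growth endpoint where 0 means no net growth. Active: below 10.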 Unmarked numbers belong to inactive results. The source made the active and inactive calls.

For `CN(C)CCCC1(c2ccc(F)cc2)OCc2cc(-c3csc4ccccc34)ccc21` (configuration not stated), the growth in the assay on SR leukemia was -8.7% (active); in the assay on RPMI-8226 leukemia, -40.7% (active); in the assay with OVCAR-8 ovarian, -23.2% (active); in the assay on OVCAR-5 ovarian, 37%; with OVCAR-4 ovarian, 26.4%; in the assay on SK-OV-3 ovarian, 81.9%. Also, the growth is -31.1% (active) in the assay with IGROV1 ovarian; -58.2% (active) with OVCAR-3 ovarian; 19.3% in the assay on HS 578T breast; 37.9% with NCI/ADR-RES ovarian; 26.4% with T-47D breast; 84.2% in the assay with BT-549 breast. In addition, the growth is -91.4% (active) with MDA-MB-435 melanoma; -82.4% (active) in the assay on SW-620 colon; -62.5% (active) in the assay on MCF7 breast; -44.2% (active) in the assay on HCT-116 colon; -82.9% (active) with HCC-2998 colon; -83.2% (active) in the assay with KM12 colon.
On to `COc1cc(-c2nccc3[nH]c(-c4cccc5[nH]ccc45)nc23)cc(OC)c1OC`, for which the growth is 8.9% (active) in the assay on SR leukemia; -43.6% (active) in the assay with RPMI-8226 leukemia; 18.2% with OVCAR-8 ovarian; 73.8% with OVCAR-5 ovarian; 47.5% in the assay on OVCAR-4 ovarian; 15.1% in the assay on SK-OV-3 ovarian. The growth in the assay with IGROV1 ovarian was 44.6%; in the assay with OVCAR-3 ovarian, 16.7%; with HS 578T breast, 38.4%; in the assay on NCI/ADR-RES ovarian it was 4.71% (active); in the assay with T-47D breast, 39.9%; in the assay on BT-549 breast, 42.5%. Moreover, the growth was 1.47% (active) in the assay with MDA-MB-435 melanoma; 27% in the assay with SW-620 colon; 9.9% (active) with MCF7 breast; 4.28% (active) in the assay on HCT-116 colon; 21.6% in the assay with HCC-2998 colon; 16.9% in the assay on KM12 colon.
As for `CCC(C)(C)c1ccc(Nc2ccc(Nc3ccc(C(C)(C)CC)cc3)cc2)cc1`, the growth in the assay with SR leukemia was 87.7%; in the assay with RPMI-8226 leukemia, 76.8%; in the assay on OVCAR-8 ovarian, 87.7%; in the assay on OVCAR-5 ovarian it was 93.8%; with OVCAR-4 ovarian, 89.2%; with SK-OV-3 ovarian, 89.7%. The growth in the assay with IGROV1 ovarian was 95.3%; in the assay with OVCAR-3 ovarian, 89.9%; with HS 578T breast it was 88.9%; with NCI/ADR-RES ovarian, 91.7%; in the assay with T-47D breast, 58.4%; in the assay with BT-549 breast, 133%. In addition, the growth with MDA-MB-435 melanoma was 97.1%; with SW-620 colon it was 85.5%; in the assay with MCF7 breast, 80%; with HCT-116 colon, 60.5%; in the assay with HCC-2998 colon, 101%; with KM12 colon, 89.9%.
For `Nc1c(Cl)cc(/C=C2\C=Cc3ccccc32)cc1Cl`, the growth is 93.9% in the assay on SR leukemia; 107% with RPMI-8226 leukemia; 104% with OVCAR-8 ovarian; 102% in the assay with OVCAR-5 ovarian; 107% with OVCAR-4 ovarian; 102% in the assay on SK-OV-3 ovarian. Besides, the growth in the assay with IGROV1 ovarian is 103%; in the assay on OVCAR-3 ovarian, 111%; in the assay on HS 578T breast it was 115%; in the assay with NCI/ADR-RES ovarian, 101%; in the assay on T-47D breast, 95.6%; in the assay with BT-549 breast, 101%. Besides, the growth was 107% in the assay with MDA-MB-435 melanoma; 111% with SW-620 colon; 123% with MCF7 breast; 103% in the assay on HCT-116 colon; 98% with HCC-2998 colon; 106% in the assay with KM12 colon.
Take `CN1CCOCCN(C)Cc2ccc3ccc(cc3c2)CN(C)CCOCCN(C)Cc2ccc3ccc(cc3c2)C1`: the growth with SR leukemia was 9.14% (active); with RPMI-8226 leukemia, 36.7%; in the assay with OVCAR-8 ovarian it was 103%; with OVCAR-5 ovarian, 134%; in the assay on OVCAR-4 ovarian it was 78.4%; in the assay on SK-OV-3 ovarian it was 146%. Moreover, the growth in the assay on IGROV1 ovarian was 74.8%; with OVCAR-3 ovarian, 75.6%; with HS 578T breast it was 90.6%; with NCI/ADR-RES ovarian, 83.5%; in the assay on T-47D breast, 119%; with BT-549 breast, 93.6%. Also, the growth in the assay on MDA-MB-435 melanoma was 82.9%; in the assay with SW-620 colon it was 22.4%; in the assay with MCF7 breast, 77.5%; with HCT-116 colon it was 28.3%; with HCC-2998 colon it was 100%; in the assay with KM12 colon it was 73.7%.
For `CCCCCCCCCCOC(=O)c1nn(C(C)=O)c2cc(C)c(C)cc12`, the growth is 98.2% with SR leukemia; 88.9% in the assay with RPMI-8226 leukemia; 98.5% in the assay on OVCAR-8 ovarian; 100% in the assay on OVCAR-5 ovarian; 0.466% (active) with OVCAR-4 ovarian; 92.3% in the assay on SK-OV-3 ovarian. Moreover, the growth in the assay with IGROV1 ovarian was 103%; in the assay with OVCAR-3 ovarian it was 111%; with HS 578T breast, 104%; with NCI/ADR-RES ovarian it was 98.1%; with T-47D breast, 99.7%; with BT-549 breast, 90.5%. The growth in the assay with MDA-MB-435 melanoma was 100%; in the assay with SW-620 colon, 97.3%; with MCF7 breast it was 94%; in the assay on HCT-116 colon, 75.4%; in the assay on HCC-2998 colon, 105%; in the assay with KM12 colon, 104%.
In the case of `COc1ccccc1S(=O)(=O)Nc1ccc2c3c(cc(CCC(=O)NCCCCNc4cccc5c4C(=O)N(C4CCC(=O)NC4=O)C5=O)cc13)C(=O)N2C` (configuration not stated), the growth with SR leukemia was 13.9%; with RPMI-8226 leukemia, 53.6%; with OVCAR-8 ovarian, 4.39% (active); in the assay with OVCAR-5 ovarian, 42%; in the assay on OVCAR-4 ovarian, -19.8% (active); in the assay on SK-OV-3 ovarian, 34.6%. Besides, the growth in the assay with IGROV1 ovarian is -9.53% (active); in the assay with OVCAR-3 ovarian it was 30%; with HS 578T breast it was -17.8% (active); with NCI/ADR-RES ovarian it was 88.2%; in the assay with T-47D breast it was 3.74% (active); with BT-549 breast it was -10.9% (active). In addition, the growth is 23.2% in the assay with MDA-MB-435 melanoma; 7.68% (active) in the assay on SW-620 colon; 6.07% (active) in the assay on MCF7 breast; 46.2% in the assay with HCT-116 colon; 10.9% in the assay with HCC-2998 colon; 20.2% with KM12 colon.
Turning to `C(=C(\C1=NCCN1)n1ccc2ccccc21)/c1ccccc1`, the growth in the assay on SR leukemia is 95.9%; in the assay with RPMI-8226 leukemia, 100%; with OVCAR-8 ovarian, 97%; with OVCAR-5 ovarian, 92.6%; in the assay on OVCAR-4 ovarian, 103%; in the assay on SK-OV-3 ovarian, 105%. In addition, the growth with IGROV1 ovarian is 93.4%; in the assay with OVCAR-3 ovarian, 104%; in the assay with HS 578T breast, 88.6%; in the assay on NCI/ADR-RES ovarian it was 97.6%; with T-47D breast, 90.3%; with BT-549 breast it was 107%. Moreover, the growth is 97.7% in the assay on MDA-MB-435 melanoma; 89.8% in the assay on SW-620 colon; 84.5% in the assay on MCF7 breast; 94% in the assay with HCT-116 colon; 103% with HCC-2998 colon; 99.4% with KM12 colon.
Consider `CCN(CC)C(=O)C1=C(C)NC(=O)NC1c1ccc2c(c1)OCO2` (configuration not stated), for which the growth with SR leukemia is 105%; in the assay on RPMI-8226 leukemia it was 102%; with OVCAR-8 ovarian, 106%; in the assay with OVCAR-5 ovarian, 105%; in the assay with OVCAR-4 ovarian it was 111%; in the assay with SK-OV-3 ovarian it was 111%. Moreover, the growth in the assay on IGROV1 ovarian was 99.6%; in the assay on OVCAR-3 ovarian it was 113%; with HS 578T breast, 96.7%; in the assay with NCI/ADR-RES ovarian, 104%; with T-47D breast, 104%; with BT-549 breast, 111%. In addition, the growth in the assay with MDA-MB-435 melanoma was 108%; with SW-620 colon, 105%; with MCF7 breast, 97.4%; in the assay with HCT-116 colon, 110%; in the assay on HCC-2998 colon, 114%; in the assay with KM12 colon it was 112%.
